PI4K2A inh = PI4K2A (human) kinase inhibition; activity change, negative = inhibition, % at 76.9 µM; 420,000 tested, 0.13% active; Q9BTU6; purified PI4K2A, ADP-Glo luminescence, 1 h; hits give low values; AID 1346378; in the data active = activity change below about -50%; inconclusive = mostly about -30% to -49%;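 also: -100% = wells without enzyme as full effect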
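ADP-Glo luminescence measured ADP generated by PI4K2A enzyme (4 ug/mL before mixing) with 1.2 mM PI substrate (pre-mix) and 300 microM ATP (pre-mix). Tris pH7.5 buffer with MgCl2, Triton X-100; 1 h reaction at ambient temperature.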
VDR inh = inhibitors of human vitamin D receptor | VDR-SRC2-3 peptide fluorescence polarization, 2 h | Potency, µM, for the others: max response, negative = inhibition, actives largely listed as inhibitors | P11473 | 400,000 tested, 0.93% active; also: potency is read from the fitted curve at half-maximal effect
Target sequence (P11473 whole entry, looked up): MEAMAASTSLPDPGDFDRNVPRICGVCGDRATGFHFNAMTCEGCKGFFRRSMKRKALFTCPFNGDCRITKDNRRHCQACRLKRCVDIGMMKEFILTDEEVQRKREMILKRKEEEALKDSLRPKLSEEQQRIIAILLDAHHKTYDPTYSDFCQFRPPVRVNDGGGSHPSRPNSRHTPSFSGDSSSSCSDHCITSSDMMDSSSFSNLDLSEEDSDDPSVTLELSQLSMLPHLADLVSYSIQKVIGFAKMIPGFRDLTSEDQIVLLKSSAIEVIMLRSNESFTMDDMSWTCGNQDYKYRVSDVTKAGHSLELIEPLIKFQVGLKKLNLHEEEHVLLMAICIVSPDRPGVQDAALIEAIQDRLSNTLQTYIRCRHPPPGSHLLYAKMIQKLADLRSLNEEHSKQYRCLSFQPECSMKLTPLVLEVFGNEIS
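FP read-out; VDR + SRC2-3 coactivator peptide; 23 nl compound by pintool; 2 h RT incubation; reagents held at 4 deg C, protected from light.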
GCN5L2 inh = inhibitors of human GCN5L2 histone acetyltransferase; GCN5L2 HAT assay, ThioGlo1 CoA-SH fluorescence; 390,000 tested, 0.21% active; Q92830; AID 504327; Potency, µM (series often up to 58.9 µM), inactives show top-dose activity change, negative = inhibition, actives largely listed as inhibitors; also: potency is read from the fitted curve at half-maximal effect
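Free CoA generated was detected with ThioGlo1 (50uM) fluorescence at Ex340nm/Em540nm, read immediately and after 20 min at room temperature. Enzyme, 20 nM in HEPES pH 7.5 buffer, saw compounds 15 min before adding 75uM H3(1-25) peptide and 70uM acetyl-CoA.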
GLS inh = glutaminase GLS (human) inhibition; GLS enzymatic activity, qHTS titration; Potency, µM (top dose mostly 45.5 µM), inactives show at the highest dose activity change, negative = inhibition, hits mostly inhibitors; 410,000 tested, 0.21% active; also: potency is read from the fitted curve at half-maximal effect
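hKGA; 45 mM KH2PO4 pH 8.2 + 0.02% Tween-20; cpd via pin tool; 1 mM Gln soln; GluOx/HRP/Amplex Red; RT 30 min; fluor. t0 & final.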
PLK1 PBD block = PLK1 (human) polo-box domain binding inhibition. 360,000 tested, 2.8% active. AID 720504. Plk1 PBD binding of FITC phosphopeptide, fluorescence polarization. Potency, µM, for inactives: max response, negative = inhibition, usual class: inhibitors. P53350; also: potency is read from the fitted curve at half-maximal effect; series mostly up to about 57 µM; nearly all actives have a fitted effect of over 65% in size
* marks the source's active call; other numbers are inactive results; i = inactive; u = inconclusive; x = no result given; [ ] = another dose, or the depositor's remark. An excerpt weighted towards active compounds, which were near 3.1% of everything screened. Unless noted, calls follow the shape of the dose curve; as a rule, active = well fitted curve in the direction sought with a large enough effect; inconclusive = small, poorly fitted or top-dose-only effect, or another doubt; inactive = no such curve, though single readings can be large; an effect the other way counts as inactive or inconclusive. Unless noted, % is scaled to controls: 0 for no effect and ±100 for the full control effect.

SMILES	PI4K2A inh	VDR inh	GCN5L2 inh	GLS inh	PLK1 PBD block
COC(=O)[C@]12C[C@H](CC(=O)NCC34CC5CC(CC(C5)C3)C4)C(=O)N(CCC3=CCCCC3)C1=C[C@H](C1CCCC1)O[C@@H]2C	-4	x	x	x	x
COc1ccc(C(=O)N/N=C/c2sc3ccccc3c2O)cc1	2	-20%	-12%	16µM*	58%
O=C(Cc1ccccc1)N/N=C/c1ccc2c(c1)OCO2	-6	-3%	0%	2%	-18%
O=C(/C=C/C#Cc1cccc(NS(=O)(=O)c2ccccc2)c1)NO	x	-18%	14%	x	x
COc1ccc(Cn2c(CCC(=O)Nc3ccc(C)cc3)nc3cccnc32)cc1	-3	-17%	-7%	3%	24µM*
CSc1ccc(C(=S)N2CCN(Cc3ccccc3)CC2)cc1	-7	-19%	-4%	x	21µM*
CCCn1cc(S(=O)(=O)CC(=O)N2CCc3ccccc32)c2ccccc21	-1	u	-4%	21%	30µM*
COc1ccc(Cn2nnnc2C(c2ccccn2)N2CCN(c3ccc(O)cc3)CC2)cc1 (stereo unspecified)	x	-4%	x	x	x
FC(F)(F)c1ccc(/C=N/n2c(COc3ccccc3)n[nH]c2=S)cc1	10	-13%	-12%	6%	27µM*
Cc1ccc(N2NC(=O)/C(=C/c3ccc(-c4ccc(Cl)c(C(=O)O)c4)o3)C2=O)cc1C	-15	5%	-5%	u	u
Cc1ccc(S(=O)(=O)/N=C(\Sc2ccccc2)c2ccccc2)cc1	-14	u	-1%	31%	u
CCCC1S/C(=N/N=C/c2cccs2)NC1=O (stereo unspecified)	-3	6%	20%	37%	17µM*
O=C(O)CSc1ncnc2c1sc1nc(-c3ccccc3)c3c(c12)CCC3	4	-11%	u	u	30µM*
CCCCN(CCN(CCCC)C(=O)N1CCOCC1)C(=O)N1CCOCC1	-3	x	x	x	x
CC/C(=N\Nc1ccc([N+](=O)[O-])cc1)c1ccccc1	1	u	-11%	19%	17µM*
CCC(NC(=O)NCc1ccccc1)(C(F)(F)F)C(F)(F)F	2	4%	35%	0%	-1%
CCOc1ccc(C(C)NC(=S)NC2CCCCC2)cc1OCC (stereo unspecified)	1	-11%	1%	0%	1%
Cc1nn(C)c2nc(NNC(=O)Nc3cc(Cl)nc(Cl)c3)cc(C(C)C)c12	x	u	-4%	x	x
COC(=O)[C@]12C[C@H](CC(=O)NCc3cccs3)C(=O)N(Cc3ccco3)C1=C[C@H](C(C)C)O[C@@H]2C1CC1	-1	x	x	x	x
CC1=NN(c2ccccc2)C(=O)C1N=Nc1ccc(N)cc1 (stereo unspecified)	u	-19%	-17%	-14%	24µM*
O=C(OCn1ncc(Cl)c(Cl)c1=O)c1ccc(C(F)(F)F)cc1	23	20µM*	-5%	-7%	-21%
COCCCN1C(=O)[C@H](CC(=O)N2CCN(C(=O)C3CC3)CC2)[C@]2(C(=O)OC)CCCCC=C12	2	x	x	x	x
CN1CCCCCC1=Nc1ccc([N+](=O)[O-])cc1	-2	3%	x	-7%	-12%
Cc1ccc(-c2nnc(N3CCN(C(=O)c4cccs4)CC3)c3ccccc23)cc1	6	-10%	-6%	20µM*	1%
Cc1cc(O)c(Sc2ncn[nH]2)cc1NS(=O)(=O)c1ccc(Cl)cc1	-3	-2%	-6%	0%	1%
SMILES	PI4K2A inh	VDR inh	GCN5L2 inh	GLS inh	PLK1 PBD block
CC(C)(C)NCC(O)COc1ccccc1OCC1CCCO1 (stereo unspecified)	0	x	x	x	x
CCCC(=O)Nc1cc(S(=O)(=O)N2CCOCC2)ccc1N1CCCCC1	-12	89µM*	2%	42%	24µM*
O=C(O)c1ccc(NNC(=S)Nc2cc(C(F)(F)F)ccc2Cl)cc1	-4	22µM*	-10%	2%	21µM*
CCCCOC(=O)C(C)Nc1n[nH]c(=O)[nH]c1=O (stereo unspecified)	0	6%	-4%	-4%	-3%
COc1cc(-c2cc(C(=O)Nc3ccc(S(=O)(=O)Nc4ncccn4)cc3)c3ccccc3n2)cc(OC)c1OC	-3	u	-20%	12%	27µM*
Fc1ccc(-c2n[nH]c(=S)n2Cc2ccccc2)cc1	9	-16%	-16%	27%	-9%
N=C1SCC(=O)N1c1ccccc1Cl	-1	-16%	0%	25%	-16%
CCOC(=O)C(=NC1CCS(=O)(=O)C1)NNc1cc(Cl)ccc1Cl (stereo unspecified)	-2	u	12%	u	3%
Cc1ccccc1OCC(=O)N/N=C/C=C/c1ccccc1	1	u	-2%	21%	30µM*
CCCOc1ccc(N2C(=O)CC(N(O)c3ccccc3)C2=O)cc1 (stereo unspecified)	12	-6%	-2%	44%	-15%
COC(=O)c1cccc(-c2ccc(C(c3c(C)[nH][nH]c3=O)c3c(C)[nH][nH]c3=O)o2)c1	u	-27%	-3%	u	24µM*
O=[N+]([O-])c1cccc(NNS(=O)(=O)c2ccccc2F)c1	2	u	-17%	-15%	21µM*
CC(C)CCCC(C)C1CC(=O)C2=C3CCC4CC(O)CCC4(C)C3CCC21C (stereo unspecified)	x	5%	-11%	-4%	x
S=c1[nH]nc(Cc2ccc(Cl)cc2)o1	-8	-15%	-3%	2%	34µM*
COc1ccc([C@H]2OC(=O)C[C@H]2C(=O)N2CCCC2)cc1OC	3	x	x	x	x
COc1cccc(CC(=O)Nc2ccc(S(=O)(=O)Nc3nc(C)cc(C)n3)cc2)c1	3	u	-5%	u	13µM*
N#CC1=C(Nc2ccccc2Cl)SC(c2ccncc2)NC1=O (stereo unspecified)	-1	x	x	5%	27µM*
CNc1ccnc(-c2cccc(NS(C)(=O)=O)c2)n1	x	-1%	-7%	x	x
CCOc1ccc(C2=CSC3=NCCN23)cc1Cl	1	79µM*	-4%	3%	u
O=C(c1ccc(Cl)cc1)c1ccc(CN2C(=O)c3ccccc3C2=O)o1	-12	4%	1%	3%	2%
Cc1cc(C(=O)Nc2ccc(Nc3ccccc3)cc2)ccc1[N+](=O)[O-]	1	25µM*	-20%	16µM*	3.4µM*
CCC(C)CNC(=O)CN1C(=O)C2CCCCN2C(=O)c2ccccc21 (stereo unspecified)	-2	x	x	x	x
O=C(CCNC(=O)Cn1cnc2ccccc2c1=O)NCCC1=CCCCC1	-9	-10%	-10%	-3%	27µM*
Cc1ccc(/C=C2\C(=N)N3N=C(CC(=O)N4CCOCC4)SC3=NC2=O)o1	-10	-10%	-8%	5%	27µM*
O=C(c1ccc(F)cc1Cl)N1CCCC(c2nc(-c3cccs3)no2)C1 (stereo unspecified)	-5	x	x	x	x
O=C(O)c1nn2c(c1Br)NC(c1ccccc1)CC2C(F)(F)F (stereo unspecified)	-17	6%	-3%	15%	1%
